Results on 11 compounds are retold here after PubChem BioAssay (EPA / NIEHS).

The structures appear in SMILES notation. Records with an inconclusive call do not appear. Calls of active or inactive are those of the source. The calls were made as follows, unless noted: active = hit-call score of the fitted dose curve at least 0.9, where 1 is the maximum; inconclusive = response in the unintended direction; inactive = score below 0.9.

One experiment concerns IYD (gene 389434). The experiment in a line: CCTE_GLTED_hIYD: CCTE's human Iodotyrosine Deiodinase (xIYD) Inhibition Assay, Great Lakes Toxicology and Ecology Division (GLTED) Lab (AID 2284317).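 Also: cell-free human IYD enzyme made in baculovirus insect cells; iodide freed from monoiodotyrosine measured by cerium arsenite color change at 420 nm.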 In a few lines: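 In the IYD assay, iodide released from MIT by insect-cell-expressed human enzyme was quantified after 3 h via Sandell-Kolthoff rate at 420 nm, with plate-wise normalization to MNT and solvent controls.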

The subject of another experiment is SERPINA7 (gene 6906). Briefly: CCTE_GLTED_hTBG: CCTE's human Thyroxine-binding Globulin (TBG) Inhibition Assay, Great Lakes Toxicology and Ecology Division (GLTED) Lab (AID 2284343).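 Also: active chemicals lower fluorescence versus DMSO baseline by displacing probe.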 In a few lines: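 Cell-free displacement of the fluorescent probe ANSA from human thyroxine-binding globulin after 2 h exposure. Read-out at ex 380/em 475 nm; DMSO baseline.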
Experiment [1] is described as follows: CCTE_Deisenroth_5AR_NBTE_donor: CCTE's 5alpha-reductase NanoBRET Target Engagement Assay […], Deisenroth Lab (AID 2284319; active = hit-call score of the fitted dose curve at least 0.9, where 1 is the maximum; inactive = score below 0.9). Particulars: actives raise or lower the signal. In a few lines: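 HEK293T cells transiently expressing SRD5A2-NanoLuc, exposed 5 h to chemicals (8 points, 10 nM - 29.9 uM), with testosterone tracer for the final 2 h. Donor luminescence at 460 nm read after Nano-Glo substrate plus extracellular NanoLuc inhibitor; bidirectional fit versus DMSO.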

A short description of experiment [2]: CCTE_Deisenroth_5AR_NBTE_acceptor: CCTE's 5alpha-reductase NanoBRET Target Engagement Assay - Autofluorescence Screen, Deisenroth Lab (AID 2284321; active = hit-call score of the fitted dose curve at least 0.9, where 1 is the maximum; inactive = score below 0.9). The settings on record: actives raise or lower the signal. In a few lines: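 Acceptor-channel fluorescence flags artifacts, with excitation fixed at 460 nm. Nominal 100 uM chemical samples were read in triplicate runs, and signal changes were fitted in both directions relative to DMSO.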
(Bioluminescence resonance energy transfer reports proximity on the nanometre scale.)

In the next experiment the test system is SRD5A2 (gene 6716). Briefly: CCTE_Deisenroth_5AR_NBTE_ratio: CCTE's 5alpha-reductase NanoBRET Target Engagement Assay - Ratio, Deisenroth Lab (AID 2284322; active = hit-call score of the fitted dose curve at least 0.9, where 1 is the maximum; inactive = score below 0.9). Particulars: actives raise or lower the signal. In a few lines:
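HEK293T cells transiently expressing an SRD5A2-NanoLuc fusion (20 h post-transfection) were exposed to test chemical (10 nM - 29.9 uM, 8 points) for 3 h, then testosterone tracer for a further 2 h. Acceptor/donor BRET ratio was fitted bidirectionally against DMSO baseline.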

The nature of experiment [3]: IUF_NPC4_neurite_area_120hr: Leibniz Research Institute for Environmental Medicine (IUF) 120-hour Neuronal Morphology Assay for Neurite Area (NPC4) (AID 2284305). In a few lines: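 hNPC spheres on PDL/laminin, N2 medium, 37C/5% CO2; dosed day 0, half-medium refresh day 3; fixed 120 h; TUBB3/Hoechst ICC, high-content imaging; neurite area = mean pixels per neuron (nuclei excluded); DMSO baseline, max 0.1%.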

Experiment [4] in a line: IUF_NPC2-5_cytotoxicity_72hr: Cytotoxicity Assessment at 72 hours in the Leibniz Research Institute for Environmental Medicine (IUF) Neural Progenitor Cell Migration and Differentiation Assay for Cytotoxicity (NPC2-5) (AID 2284306).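 Also: LDH release into supernatant measured by resorufin fluorescence marking membrane damage.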 In a few lines: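 hNPC spheres (0.3 mm), PDL/laminin, DMEM/F12 3:1 + 1% N2; cpd from d0, 7 concs + SC, DMSO max 0.1%; half-medium refresh d3. Readout: supernatant LDH via resorufin fluorescence (RFU), 72 h; gain-of-signal fit.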

Experiment [5] can be described thus: IUF_NPC2-5_cytotoxicity_120hr: Cytotoxicity Assessment at 120 hours in the Leibniz Research Institute for Environmental Medicine (IUF) Neural Progenitor Cell Migration and Differentiation Assay (NPC2-5) (AID 2284307). In a few lines: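 Membrane-integrity loss measured as LDH activity in medium supernatant via resazurin-to-resorufin fluorescence after 120 h exposure. hNPC spheres from GW 16-19 fetal cortex differentiated on poly-D-lysine/laminin, 37C, medium half-refreshed day 3; seven concentrations, DMSO max 0.1%.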

Experiment [6] in a line: IUF_NPC2-5_cell_number_120hr: Cell Number Assessment at 120 hours in the Leibniz Research Institute for Environmental Medicine (IUF) Neural Progenitor Cell Migration and Differentiation Assay (NPC2-5) (AID 2284308; active = hit-call score of the fitted dose curve at least 0.9, where 1 is the maximum; inactive = score below 0.9;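 also: count of Hoechst-stained nuclei in migration zone around plated human neural progenitor spheres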). In a few lines: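 Counting of all Hoechst-stained nuclei in the migration area at 120 h, versus DMSO control. Primary hNPC spheres differentiated on poly-D-lysine/laminin in N2 medium at 37C, dosed from day 0 (7 concentrations, DMSO ≤0.1%), half-refed day 3.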

Experiment [7] can be described thus: IUF_NPC2-5_viability_120hr: Viability Assessment at 120 hours in the Leibniz Research Institute for Environmental Medicine (IUF) Neural Progenitor Cell Migration and Differentiation Assay (NPC2-5) (AID 2284312; active = hit-call score of the fitted dose curve at least 0.9, where 1 is the maximum; inactive = score below 0.9). In a few lines:
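Human fetal neural progenitor spheres (0.3 mm) plated on poly-D-lysine/laminin in N2 differentiation medium, exposed 120 h with half-medium refresh at day 3. Viability by alamar blue resazurin fluorescence; 7 concentrations, DMSO max 0.1%.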

Experiment [8] can be described thus: CCTE_Mundy_HCI_iCellGluta_NOG_NeuriteLength: CCTE's Neurite Outgrowth Assay in iCellGluta cells for Neurite Length, Mundy Lab (AID 2284318). In a few lines: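 Automated high-content imaging of betaIII-tubulin (Alexa Fluor-488) and Hoechst-stained cells gave neurite length, normalized to the DMSO baseline.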
Experiment [9] in a line: IUF_NPC1_cytotoxicity_72hr: Cytotoxicity Assessment at 72 hours in the Leibniz Research Institute for Environmental Medicine (IUF) Neural Progenitor Cell Proliferation Assay (NPC1) (AID 2284332).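 Also: rising LDH signal means more cytotoxicity.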 In a few lines: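 Cytotoxicity by LDH membrane-integrity assay on medium supernatants, fluorescence via resazurin reduction, after 3-day single exposure of primary hNPC spheres at 37C, pH 7.2-7.6 with growth factors. Fitted upward against baseline.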

Experiment [10] in a line: CCTE_Mundy_HCI_iCellGluta_NOG_NeuronCount: CCTE's Neurite Outgrowth Assay in iCellGluta cells for Neuron Count, Mundy Lab (AID 2284340).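 Also: cells fixed about 48 h after compound addition.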 In a few lines:
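Neuron count read by automated high-content imaging of Hoechst 33342 and betaIII-tubulin/Alexa Fluor-488 labelling in human iPSC glutamatergic neurons. Activity fitted relative to DMSO.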

A short description of experiment [11]: CCTE_Mundy_HCI_iCellGluta_NOG_NeuriteCount: CCTE's Neurite Outgrowth Assay in iCellGluta cells for Neurite Count, Mundy Lab (AID 2284342).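 Also: chemical exposure about 48 hours starting 2 hours after plating.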
Another experiment has as its system TTR (gene 7276). Briefly: CCTE_GLTED_hTTR_0.5uM: CCTE's human Transthyretin (hTTR) Inhibition Assay, with 0.5uM TTR, Great Lakes Toxicology and Ecology Division (GLTED) Lab (AID 2284320; active = hit-call score of the fitted dose curve at least 0.9, where 1 is the maximum; inactive = score below 0.9). In a few lines:
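Probe (ANSA) displacement from 0.5 uM human transthyretin was followed by fluorescence (ex 380, em 475) after a 2 h incubation with chemical. Activity was scored as signal loss and fitted positively relative to DMSO.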

As for `COc1ccccc1N=Nc1c(S(=O)(=O)O)cc2cc(S(=O)(=O)O)cc(NC(C)=O)c2c1O`, the half-maximal activity concentration (AC50) in the experiment with IYD (gene 389434) was 94.8 µM (active).
On to `CC(C)CCCCCCCCCCCCCCC(=O)O`, for which the figures for the half-maximal activity concentration (AC50) in the experiment on IYD (gene 389434) and in the experiment with SERPINA7 (gene 6906) were 40.8 µM (active) and 5.3 µM (active), respectively.
On to `COc1ccc(N=Nc2cc(C)c(N=Nc3ccc(S(=O)(=O)O)cc3)cc2OC)cc1`, for which the result in the experiment on IYD (gene 389434) was inactive. For the same compound, the half-maximal activity concentration (AC50) in [1] is 50 µM (active); in [2], 40.6 µM (active); in the experiment on SRD5A2 (gene 6716) it was 87 µM (active); in the experiment on SERPINA7 (gene 6906) it was 35.5 µM (active).
On to `Nc1ccc2cc(S(=O)(=O)O)cc(O)c2c1N=Nc1ccccc1C(F)(F)F`, for which, in the experiment with IYD (gene 389434), the concentration at half-maximal activity (AC50) was 100 µM (active).
For `CCCCCCCCc1ccc(S(=O)(=O)O)cc1`, the concentration at half-maximal activity (AC50) in the experiment on IYD (gene 389434) was 100 µM (active).
Regarding `Cc1cc(S(=O)(=O)O)ccc1N=Nc1c(O)ccc2ccccc12`, the half-maximal activity concentration (AC50) in [1] is 18.3 µM (active); in the experiment with SRD5A2 (gene 6716), 25 µM (active). For the same compound, the result in experiment [2] was inactive.
Consider `COCCc1ccc(OCC(O)CNC(C)C)cc1` (configuration not stated), for which the call in [3], in [4], in experiment [5], in [6], in experiment [7] and in experiment [8] was inactive. The compound was classed as inactive in experiment [9], in [10] and in experiment [11].
In the case of `CN(C)CCOC(C)(c1ccccc1)c1ccccn1` (configuration not stated), the outcome in experiment [4], in [5], in experiment [6], in experiment [7], in experiment [8] and in [9] was inactive. Moreover, the call in experiment [10] and in experiment [11] was inactive.
With `Oc1ccc2cc(SSc3ccc4cc(O)ccc4c3)ccc2c1`, the figures for the AC50 in the experiment on IYD (gene 389434) and with SERPINA7 (gene 6906) were 56.9 µM (active) and 0.423 µM (active), respectively.
As for `[O-]n1ccccc1=S.[O-]n1ccccc1=S.[Zn+2]`, the outcome (in experiment [1]; in experiment [2]; in the experiment with SRD5A2 (gene 6716)) was inactive.
As to `N[C@@H](Cc1cc(I)c(Oc2cc(I)c(O)c(I)c2)c(I)c1)C(=O)O`, the AC50 with TTR (gene 7276) is 0.205 µM (active); in the experiment with SERPINA7 (gene 6906), 0.0273 µM (active).

For orientation: AC50 means the concentration giving half of the maximal activity seen.
